The list is not random: actives were taken first. Their share in the collection is about 21%.
Pf growth 48h: Primary qHTS for delayed death inhibitors of the malarial parasite plastid, 48 hour incubation | P. falciparum luciferase growth in erythrocytes, 48 h | Potency, µM (top dose mostly 28.7 µM), for inactives: top-dose activity change, negative = inhibition, usual class: inhibitors | hit rate 5.9% among 310,000; further: potency means the concentration at half of the fitted maximal effect; on the % scale 0 is the no-effect control and ±100 the full control effect
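In quantitative HTS format, infected erythrocytes bearing luciferase-reporter parasites were treated for a single generation at 37 C. Luminescence after adding detection reagent served as the growth measure.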
Shiga inhibitor: A qHTS for Small Molecule Inhibitors of Shiga Toxin. Vero cells, Shiga toxin protein synthesis inhibition reporter. hit rate 9.2% among 290,000. inhibition, % at 38.7 µM. AID 2315, 2010; in the data active means inhibition mostly above about 28%, no sharp cut-off; inactive means mostly below about 43%; further: 0% is about no effect
NS1 function inh: qHTS Assay for Inhibitors of Influenza NS1 Protein Function | Potency, µM (doses to about 46.1 µM), inactives show at the top dose activity, positive = more growth | hit rate 0.4% among 270,000 | AID 2326, 2010; calls by dose curve; further: potency means the concentration at half of the fitted maximal effect; actives are rising curves; nearly all actives have a fitted effect of over 50% in size
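OD600 was taken as the measure of yeast growth restored by compound in an NS1-expressing S. cerevisiae strain. Cells had been washed out of glucose medium and diluted 1:100 into galactose -URA medium, pH 6.0.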
Cycloheximide cs: Cycloheximide Counterscreen for Small Molecule Inhibitors of Shiga Toxin; hit rate 12% among 300,000; max response, %; AID 2314, 2010; cell reporter, cycloheximide protein synthesis inhibition counterscreen; in the data active means max response mostly above about 13%, no sharp cut-off; inactive means mostly below about 14%; further: read at 38.3 µM for the half of the compounds with a filed dose; 0% is about no effect
Pf growth 96h: Primary qHTS for delayed death inhibitors of the malarial parasite plastid, 96 hour incubation; P. falciparum luciferase reporter growth, 96 h; Potency, µM (top dose mostly 28.7 µM), inactives show at the top dose activity change, negative = inhibition, most hits filed as inhibitors; hit rate 6.9% among 320,000; further: potency means the concentration at half of the fitted maximal effect; on the % scale 0 is the no-effect control and ±100 the full control effect
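Compounds incubated with erythrocytes infected by luciferase-expressing P. falciparum (2% hematocrit, 0.05% parasitemia final) for 96 hours, 37 C in 5% CO2. Growth inhibition scored as decreased luciferase luminescence.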
* = called active by the depositor; u = inconclusive; x = not tested or not shown; [ ] = remark or other dose. Unless noted, the call rests on the fitted dose curve; in most records, active means well fitted inhibition curve with a large enough effect; inconclusive means small, poorly fitted or top-dose-only effect, or another doubt; inactive means no such curve, though single readings can be large or run the other way.

SMILES	Pf growth 48h	Shiga inhibitor	NS1 function inh	Cycloheximide cs	Pf growth 96h
Cc1cc(OC(C)C(N)=O)nc(-c2ccccc2)n1 (centres undefined)	14.7µM*	13.0	x	5.1	10.0%
O=CC(=O)c1ccccc1	36.8%	x	x	x	60.1%
COc1ccc(OC)c2[nH]c(=O)c(CCNC(=O)c3ccc(S(=O)(=O)N4CCCCC4)cc3)cc12	9.28µM*	5.6	-32.9%	0.2	54.8%
Cc1ccc(S(=O)(=O)NCC(=O)OC(C)C(=O)Nc2ncc(Cl)cc2Cl)cc1 (centres undefined)	10.0%	-11.0	8.0%	-2.2	0.0%
Nc1ccc2nc(-c3ccccc3)[nH]c2c1	123.4%	126.4*	-6.3%	35.6*	x
CCOC(=O)C1CCCN(C(=O)/C=C/c2ccc(Cl)cc2)C1 (centres undefined)	4.9%	1.2	-9.2%	-1.2	-11.5%
CC(=O)c1cccc(NC(=S)NC(=O)c2ccc(C)cc2)c1	70.8%	87.7*	-0.2%	39.9*	9.6%
O=C(CS(=O)c1ccc(Br)cc1)N1CCOCC1 (centres undefined)	15.4%[0.00184 µM]	-8.2	-1.7%	-1.2	38.6%
Cc1ccccc1Nc1ncnc(N)n1	9.9%	16.9	x	10.4	-2.2%
CCN=c1scc(C)n1/N=C/c1ccsc1	131.1%	104.4*	-5.7%	46.8*	2.4%
COc1ccc(Nc2nc(N)nc(CSc3nc(C)cc(C)n3)n2)cc1	-5.7%	48.6*	-1.6%	17.9*	48.4%
CN(C)C(=O)CSc1cnc2ccccc2n1	37.4%	14.1	x	3.6	-2.6%
CCn1cc(Br)c(C(=O)Nc2cccc(Cl)c2)n1	22.2%	72.8*	-41.6%	17.9*	-15.5%
Cc1[nH]c2ccccc2c1C(=O)CSc1ccc(F)cc1	0.0%	51.9	0.9%	23.4*	u
COc1ccccc1COCC(O)CN(Cc1ccco1)Cc1ccccc1O (centres undefined)	8.28µM*	6.2	6.3%	-0.7	5.22µM*
CCn1cnc2c1c(=O)n(CC(=O)Nc1cc(C)on1)c(=O)n2Cc1ccccc1	u	19.0	-9.7%	-3.0	u
Cc1nn(-c2ccccc2)c(C)c1CCC(=O)O	2.2%	89.9*	2.1%	42.3*	0.0%
O=C(NC(=S)Nc1ccc(S(=O)(=O)N2CCCC2)cc1)c1cccs1	-17.4%	0.4	10.7%	13.1	u
CCOC(=O)c1nn(-c2ccc(F)cc2)c(=O)cc1OCC(=O)Nc1ccc(F)c(F)c1	-8.7%	x	x	x	24.1%
CSCCC(NC(=O)COc1ccccc1)C(=O)NCCOc1ccc(C)cc1 (centres undefined)	-8.8%	-9.6	-12.5%	-1.8	u
O=C(Cn1cnc2ccccc2c1=O)NCCC(=O)Nc1ccccc1C(F)(F)F	15.6%	2.1	9.4%	-2.6	u
Cc1cc(C)cc(OCCCCn2cncn2)c1	0.4%	-4.3	-4.5%	1.5	35.9%
CC(=O)CCn1cc([N+](=O)[O-])nc1C	-0.5%	-5.4	6.2%	-2.0	52.4%
COCCN(C(=O)c1cc2c(s1)CCCCC2)c1c(N)n(Cc2ccccc2)c(=O)[nH]c1=O	-3.9%	x	x	x	-2.9%
CCOC(=O)CC(=O)NC1(Cc2ccc(O)cc2)CCCCC1	2.2%	-6.0	x	-2.6	-47.4%
SMILES	Pf growth 48h	Shiga inhibitor	NS1 function inh	Cycloheximide cs	Pf growth 96h
COc1ccc(C2C3C=CCC(c4cccc(-c5ccc(N(C)C)cc5)c4)C3C(=O)N2Cc2ccccc2)cc1Cl (centres undefined)	x	22.2	x	21.6	x
Cc1noc(C)c1COc1ccccc1C(=O)NC(C)c1ccc(Cl)cc1 (centres undefined)	13.1µM*	x	x	x	5.22µM*
CCN(CC)C(=O)C12CC3CC(CC(Br)(C3)C1)C2	8.5%	-12.9	x	1.5	18.6%
COC(=O)c1c(C)nc2nonc2c1N	34.3%	-7.5	-2.7%	1.8	-2.3%
CN(C)S(=O)(=O)c1ccc(N2CCCC2)c(C(=O)NNC(=O)c2ccc(Br)cc2)c1	5.9%	x	x	x	6.0%
O=C(NCc1cccnc1)c1ccc([N+](=O)[O-])o1	4.15µM*	30.1	-2.4%	31.2*	u
CCOC(=O)c1cccc(C(=O)Nc2nc3ccc(OC)cc3s2)n1	366.8%	38.7*	x	21.0	331.2%
CC1=CC(C)(C)N2C(=O)C3(NCCc4c3[nH]c3ccccc43)c3cccc1c32 (centres undefined)	u	12.0	-12.5%	5.7	219.4%
CSc1ccc(Cc2ccc(Cl)cc2Cl)nn1	32.5%	38.4	-15.9%	22.2*	37.8%
O=C(Nc1ccc2oc(=O)ccc2c1)c1ccc(-c2ccccc2[N+](=O)[O-])o1	5.9%	29.2	-0.2%	7.3	15.6%
Cc1nc2ccccn2c1-c1csc(Nc2ccc(C(=O)O)cc2)n1	u	-2.9	-1.8%	-6.4	u
Cc1[nH]c2ccccc2c1C(=O)CN1C(=O)C(=O)N(CCC2=CCCCC2)C1=O	-86.5%	x	x	x	u
COc1cc(/C=C/C(=O)c2ccc(Cl)s2)cc(OC)c1O	x	5.0	-117.3%	8.9	u
CC(=O)c1c(C)[nH]c(C(=O)OCC(=O)Nc2ccc(Cl)c(S(=O)(=O)N(C)C)c2)c1C	1.17µM*	14.3	-12.3%	2.5	6.57µM*
Cc1c(/C=N/NC(=O)c2cc(C(C)(C)C)[nH]n2)c2ccccc2n1C	u	-3.1	-1.8%	-3.4	u
COc1ccc(-c2ccc([C@H]3[C@H]4C=CC[C@@H](C)[C@@H]4C(=O)N3Cc3ccccc3)c(F)c2)cc1	11.7µM*	1.7	u	-4.8	u
COc1ccc(OC)c2c(C)cc(NCCN3CCOCC3)nc12	-17.0%	15.3	4.6%	-4.4	-5.9%
Cc1ccc(S(=O)(=O)Nc2ccc(Cl)cc2)cc1NC(=O)c1cc2c(s1)CCCC2	17.2%	1.3	16.5%	9.6	23.3%
CN(C)C(=S)NC(C)(C)C	26.4%	-8.4	1.7%	-2.5	30.4%
COc1ccc(C(=O)NCCC2=CCCCC2)cc1OC	x	74.5*	-19.9%	45.9*	97.5%
CC(C)(C)N(CC(=O)NC1CCCCC1)C(=O)CS(=O)CC(=O)Nc1ccc(F)cc1 (centres undefined)	-14.5%	-2.7	-18.5%	-10.4	8.7%
O=c1c2ccccc2nc(/C=C/c2ccc(Cl)cc2)n1CCO	-1.7%	4.7	-7.3%	8.6	u
Cc1ccc(NC(=O)C2CCN(C(=O)[C@@H]3Cc4ccccc4CN3)CC2)c(C)c1	4.5%	-10.5	6.9%	14.3*	29.3%
COc1ccc(-n2c(C)cc(/C=C(\C#N)C(=O)NCc3ccco3)c2C)cc1	4.65µM*	50.5*	6.5%	47.4*	u
CC(=O)c1ccc(NC(=O)COc2ccccc2C(=O)Nc2ccc(C)cn2)cc1	5.2%	7.5	6.0%	6.8	79.2%
Nc1ccc(C(=O)OCc2csc(-c3ccccc3)n2)cc1[N+](=O)[O-]	21.6%	-7.2	8.9%	7.4	26.6%
CN(C)c1cccc(NC(=O)c2ccco2)c1	-10.6%	26.0	-1.9%	17.8	85.8%
CCc1ccc(OCC(=O)NNC(=O)Cc2c(F)cccc2Cl)cc1	24.3%	x	x	x	-3.8%
COc1ccc2nc(-c3ccccc3)cc(C(=O)OCC(=O)N3CCCCC3)c2c1	11.7µM*	x	x	x	u
